# Assay results: ChEMBL document CHEMBL3988442, “University of Dundee, Small-Polar-MMV Screening Library” (2021)
# For some assays here: Results with a measured potency or affinity are listed apart.
# Tests used:
# Set-up in all cases: scale not given: direction of the effect not stated beside the values
# [1] = molecular target: Protein translocase subunit SecA (Escherichia coli (strain K12)) (UniProt P10408); assay: Assay to Identify E. coli SecA ATPase Inhibitors; type: functional; details: 30 µM
# [2] = molecular target: T1, Ubiquitin-activating enzyme e1, putative (Leishmania donovani (strain BPK282A1)) (UniProt E9BSI1); assay: Leishmania donovani Ubiquitin Activating Enzyme (LdE1); type: functional; details: 30 µM
# T1 sequence (whole entry): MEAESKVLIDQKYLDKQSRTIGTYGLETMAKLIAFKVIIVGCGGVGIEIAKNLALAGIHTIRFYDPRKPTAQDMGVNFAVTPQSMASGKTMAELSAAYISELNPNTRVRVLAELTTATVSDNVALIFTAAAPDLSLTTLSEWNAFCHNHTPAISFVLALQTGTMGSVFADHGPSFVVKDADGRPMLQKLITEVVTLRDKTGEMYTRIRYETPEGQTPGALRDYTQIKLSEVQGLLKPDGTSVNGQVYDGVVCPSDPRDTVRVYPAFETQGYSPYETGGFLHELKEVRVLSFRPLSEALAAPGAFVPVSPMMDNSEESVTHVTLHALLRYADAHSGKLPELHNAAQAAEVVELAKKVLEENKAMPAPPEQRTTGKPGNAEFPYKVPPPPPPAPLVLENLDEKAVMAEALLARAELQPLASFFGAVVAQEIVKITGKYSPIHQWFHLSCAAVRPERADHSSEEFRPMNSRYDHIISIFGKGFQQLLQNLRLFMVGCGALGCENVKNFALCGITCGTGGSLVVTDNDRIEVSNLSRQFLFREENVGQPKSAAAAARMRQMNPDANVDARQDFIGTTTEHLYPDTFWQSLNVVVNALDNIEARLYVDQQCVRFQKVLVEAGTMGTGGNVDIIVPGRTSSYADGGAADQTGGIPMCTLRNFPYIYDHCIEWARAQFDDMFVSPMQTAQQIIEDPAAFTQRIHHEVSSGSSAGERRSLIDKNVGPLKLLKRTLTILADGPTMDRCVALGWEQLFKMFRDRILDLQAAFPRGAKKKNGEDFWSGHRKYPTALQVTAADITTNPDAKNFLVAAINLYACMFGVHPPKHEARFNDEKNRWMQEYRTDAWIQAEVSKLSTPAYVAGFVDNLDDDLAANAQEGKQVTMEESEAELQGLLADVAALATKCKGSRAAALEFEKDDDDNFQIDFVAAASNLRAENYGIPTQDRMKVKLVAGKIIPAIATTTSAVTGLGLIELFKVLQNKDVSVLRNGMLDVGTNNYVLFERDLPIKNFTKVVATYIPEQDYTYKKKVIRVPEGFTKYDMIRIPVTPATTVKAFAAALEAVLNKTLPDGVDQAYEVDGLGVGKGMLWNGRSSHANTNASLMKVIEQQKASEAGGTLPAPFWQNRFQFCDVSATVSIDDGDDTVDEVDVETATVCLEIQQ
# [3] = molecular target: AMP-activated protein kinase, AMPK (Homo sapiens) (UniProt P54646+O43741+P54619+Q9UGJ0+Q9Y478+Q13131+Q9UGI9); assay: AMP-dependent Kinase enzyme assay. An in vitro enzyme assay that detects ADP turnover that is directly proportional to AMPK activity. This uses naive AMPK that is activated during the assay with MK-8722; type: functional; details: 30 µM
# [4] = molecular target: Sialic acid-binding Ig-like lectin 9 (Homo sapiens) (UniProt Q9Y336); assay: Hs-Siglec9 ALPHAscreen SOP 20170721; details: 10 µM
# Trypanosoma cruzi = assay: Trypanosoma cruzi phosphomannomutase and mannose-1-phosphate guanylyltransferase assay; type: functional; details: 10 µM
# [5] = molecular target: T2, Arginase-2, mitochondrial (Homo sapiens) (UniProt P78540); assay: in vitro enzyme assay to detect the production of urea directly proportional to the activity of Arginase II; type: functional; details: 33.3 µM; also: in the data most compounds retested in dose-response had high values
# T2 sequence (whole entry): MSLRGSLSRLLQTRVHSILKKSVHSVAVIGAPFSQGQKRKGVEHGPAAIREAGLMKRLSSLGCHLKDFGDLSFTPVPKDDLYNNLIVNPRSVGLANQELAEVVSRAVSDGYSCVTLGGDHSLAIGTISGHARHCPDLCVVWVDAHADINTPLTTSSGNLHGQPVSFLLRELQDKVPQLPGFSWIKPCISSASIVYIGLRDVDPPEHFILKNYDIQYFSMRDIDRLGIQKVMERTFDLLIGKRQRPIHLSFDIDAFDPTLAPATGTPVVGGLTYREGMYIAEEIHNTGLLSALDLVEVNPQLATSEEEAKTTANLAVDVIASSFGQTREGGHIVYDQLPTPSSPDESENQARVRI
# [6] = molecular target: T3, Proteasome subunit beta (Trypanosoma cruzi) (UniProt O96673); assay: Trypanosoma cruzi proteasome chymotrypsin-like activity (TcProtChymo) assay.; also: in the data most compounds retested in dose-response had high values; type: functional; details: 9.37 µM
# T3 sequence (whole entry): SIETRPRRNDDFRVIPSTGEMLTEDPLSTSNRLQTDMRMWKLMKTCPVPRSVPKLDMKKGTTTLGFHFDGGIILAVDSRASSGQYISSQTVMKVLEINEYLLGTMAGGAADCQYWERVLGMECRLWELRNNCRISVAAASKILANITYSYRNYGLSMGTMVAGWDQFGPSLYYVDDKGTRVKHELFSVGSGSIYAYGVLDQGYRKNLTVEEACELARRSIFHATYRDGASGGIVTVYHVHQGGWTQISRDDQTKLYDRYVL
# Homo sapiens = species: Homo sapiens; assay: To identify inhibition of the IFN signalling (Jak-Stat) pathway via expression of an eGFP reporter gene under the control of an IFN-stimulated response element (ISRE) containing MxA promoter.; type: functional; details: 30 µM
# [7] = molecular target: T4, Tyrosyl-tRNA synthetase, putative (Trypanosoma cruzi (strain CL Brener)) (UniProt Q4DSP6); assay: Trypanosoma cruzi tyrosyl tRNA synthetase (TcYRS) _High Tyrosine SOP; type: functional; details: 30 µM; also: in the data most compounds retested in dose-response had high values
# T4 sequence (whole entry): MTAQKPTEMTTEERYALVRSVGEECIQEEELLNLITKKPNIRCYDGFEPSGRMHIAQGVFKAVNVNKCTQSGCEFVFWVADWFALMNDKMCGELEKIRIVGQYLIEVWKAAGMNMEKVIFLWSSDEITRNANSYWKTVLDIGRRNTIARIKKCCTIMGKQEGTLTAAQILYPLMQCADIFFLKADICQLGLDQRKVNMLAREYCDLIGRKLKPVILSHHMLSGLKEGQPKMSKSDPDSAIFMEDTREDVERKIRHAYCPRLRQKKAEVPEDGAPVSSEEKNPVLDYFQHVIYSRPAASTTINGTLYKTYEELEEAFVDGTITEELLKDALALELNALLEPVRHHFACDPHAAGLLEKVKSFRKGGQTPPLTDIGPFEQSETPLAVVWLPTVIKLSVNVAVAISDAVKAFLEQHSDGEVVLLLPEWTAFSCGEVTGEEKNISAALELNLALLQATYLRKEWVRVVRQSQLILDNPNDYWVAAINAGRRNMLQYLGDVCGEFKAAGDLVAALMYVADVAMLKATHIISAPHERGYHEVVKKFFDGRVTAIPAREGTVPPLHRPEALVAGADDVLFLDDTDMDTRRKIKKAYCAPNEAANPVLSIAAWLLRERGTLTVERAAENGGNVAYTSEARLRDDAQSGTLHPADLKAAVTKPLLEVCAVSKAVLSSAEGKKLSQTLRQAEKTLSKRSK
# [8] = molecular target: T4, Tyrosyl-tRNA synthetase, putative (Trypanosoma cruzi (strain CL Brener)); assay: Trypanosoma cruzi tyrosyl tRNA synthetase (TcYRS) SOP; type: functional; details: 30 µM
# [9] = molecular target: Chromo domain-containing protein 1 (Saccharomyces cerevisiae (strain ATCC 204508 / S288c) (Baker's yeast)) (UniProt P32657); assay: ScCHD-1 Enzyme Inhibition Assay; type: functional; details: 30 µM; also: in the data most compounds retested in dose-response had high values
# Sequence of Chromo domain-containing protein 1 (Saccharomyces cerevisiae (strain ATCC 204508 / S288c) (Baker's yeast)) (P32657 whole entry, the tested form may be a part): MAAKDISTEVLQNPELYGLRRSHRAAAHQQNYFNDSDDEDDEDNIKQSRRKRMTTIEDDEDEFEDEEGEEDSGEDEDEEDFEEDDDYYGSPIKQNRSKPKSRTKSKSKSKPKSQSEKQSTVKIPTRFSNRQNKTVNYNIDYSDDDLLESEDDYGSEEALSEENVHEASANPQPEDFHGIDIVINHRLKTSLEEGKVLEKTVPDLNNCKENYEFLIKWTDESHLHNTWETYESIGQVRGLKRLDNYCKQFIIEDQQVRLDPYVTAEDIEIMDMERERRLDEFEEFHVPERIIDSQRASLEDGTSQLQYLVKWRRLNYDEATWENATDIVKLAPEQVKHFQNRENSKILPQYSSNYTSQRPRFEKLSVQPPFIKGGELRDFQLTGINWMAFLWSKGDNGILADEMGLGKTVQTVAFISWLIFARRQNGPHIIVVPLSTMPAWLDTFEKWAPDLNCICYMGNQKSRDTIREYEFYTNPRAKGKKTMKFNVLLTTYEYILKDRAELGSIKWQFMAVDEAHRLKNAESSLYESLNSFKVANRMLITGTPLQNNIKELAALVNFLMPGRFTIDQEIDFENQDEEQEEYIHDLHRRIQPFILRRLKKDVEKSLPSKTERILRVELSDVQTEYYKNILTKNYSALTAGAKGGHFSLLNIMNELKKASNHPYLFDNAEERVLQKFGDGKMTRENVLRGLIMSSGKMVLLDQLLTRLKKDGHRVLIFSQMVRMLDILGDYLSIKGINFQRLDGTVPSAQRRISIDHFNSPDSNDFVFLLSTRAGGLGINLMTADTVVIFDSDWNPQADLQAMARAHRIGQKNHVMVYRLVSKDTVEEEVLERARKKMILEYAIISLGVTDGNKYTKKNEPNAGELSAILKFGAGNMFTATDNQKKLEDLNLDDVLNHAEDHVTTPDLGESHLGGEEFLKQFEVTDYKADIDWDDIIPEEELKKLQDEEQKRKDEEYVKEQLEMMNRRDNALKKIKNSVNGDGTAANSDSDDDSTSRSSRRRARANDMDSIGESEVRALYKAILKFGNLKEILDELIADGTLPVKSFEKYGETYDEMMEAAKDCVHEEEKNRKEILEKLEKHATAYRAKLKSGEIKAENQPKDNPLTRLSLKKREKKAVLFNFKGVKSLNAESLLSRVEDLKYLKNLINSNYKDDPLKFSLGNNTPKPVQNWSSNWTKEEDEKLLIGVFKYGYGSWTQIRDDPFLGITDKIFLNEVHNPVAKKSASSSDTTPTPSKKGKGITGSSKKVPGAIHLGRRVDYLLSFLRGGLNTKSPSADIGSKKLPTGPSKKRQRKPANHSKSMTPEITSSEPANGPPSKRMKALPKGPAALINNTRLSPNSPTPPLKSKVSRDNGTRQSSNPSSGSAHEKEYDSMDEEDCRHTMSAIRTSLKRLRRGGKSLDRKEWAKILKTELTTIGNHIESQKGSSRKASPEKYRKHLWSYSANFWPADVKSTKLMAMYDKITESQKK
# Sequence of Sialic acid-binding Ig-like lectin 9 (Homo sapiens) (Q9Y336 whole entry): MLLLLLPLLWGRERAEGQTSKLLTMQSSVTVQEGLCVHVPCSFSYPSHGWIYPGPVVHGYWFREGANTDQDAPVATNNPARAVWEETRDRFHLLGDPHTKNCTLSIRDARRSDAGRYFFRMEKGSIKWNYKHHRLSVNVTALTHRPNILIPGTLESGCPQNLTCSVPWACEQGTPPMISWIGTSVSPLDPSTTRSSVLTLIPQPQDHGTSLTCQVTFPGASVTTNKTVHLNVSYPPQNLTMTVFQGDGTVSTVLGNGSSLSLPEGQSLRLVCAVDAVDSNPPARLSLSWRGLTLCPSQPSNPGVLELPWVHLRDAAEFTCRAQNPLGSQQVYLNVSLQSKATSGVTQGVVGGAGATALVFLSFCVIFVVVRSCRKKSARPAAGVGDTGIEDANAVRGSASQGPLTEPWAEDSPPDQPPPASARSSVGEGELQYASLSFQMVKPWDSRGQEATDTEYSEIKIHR
# Sequence of Protein translocase subunit SecA (Escherichia coli (strain K12)) (P10408 whole entry): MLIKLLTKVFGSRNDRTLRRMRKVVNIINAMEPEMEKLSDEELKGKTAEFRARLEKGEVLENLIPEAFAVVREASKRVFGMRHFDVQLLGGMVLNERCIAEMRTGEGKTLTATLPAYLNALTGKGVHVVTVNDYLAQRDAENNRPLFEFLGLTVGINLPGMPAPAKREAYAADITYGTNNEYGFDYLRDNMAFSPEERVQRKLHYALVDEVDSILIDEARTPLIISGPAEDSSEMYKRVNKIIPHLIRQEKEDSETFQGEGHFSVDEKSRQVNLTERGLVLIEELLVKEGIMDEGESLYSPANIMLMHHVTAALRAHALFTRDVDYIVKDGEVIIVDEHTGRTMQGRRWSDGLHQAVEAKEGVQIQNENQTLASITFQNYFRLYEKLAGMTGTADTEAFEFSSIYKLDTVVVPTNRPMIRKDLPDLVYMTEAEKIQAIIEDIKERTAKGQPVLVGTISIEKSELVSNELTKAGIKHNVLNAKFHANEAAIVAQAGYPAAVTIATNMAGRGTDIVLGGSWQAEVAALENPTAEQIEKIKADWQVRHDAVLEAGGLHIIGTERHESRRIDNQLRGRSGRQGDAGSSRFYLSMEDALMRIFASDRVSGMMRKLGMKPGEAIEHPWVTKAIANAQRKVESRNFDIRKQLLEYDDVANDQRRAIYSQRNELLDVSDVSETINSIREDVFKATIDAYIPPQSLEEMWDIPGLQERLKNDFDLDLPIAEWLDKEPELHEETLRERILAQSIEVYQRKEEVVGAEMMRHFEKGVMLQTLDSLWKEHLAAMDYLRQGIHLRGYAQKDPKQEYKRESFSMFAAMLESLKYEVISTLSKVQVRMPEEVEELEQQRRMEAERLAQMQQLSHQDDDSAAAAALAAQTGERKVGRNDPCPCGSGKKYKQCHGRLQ
SMILES,Percent Effect [1] [%],Percent Effect [2] [%],Percent Effect [3] [%],Percent Effect [4] [%],Percent Effect (Trypanosoma cruzi) [%],Percent Effect [5] [%],Percent Effect [6] [%],Percent Effect (Homo sapiens) [%],Percent Effect [7] [%],Percent Effect [8] [%],Percent Effect [9] [%]
CN(C)C(=O)COCc1cncc2c1CCN(Cc1cnn(C)c1)C2,-4.54,10.4,1.37,20,0.0983,-6.9,11.8,10.6,3.23,8.64,-2.53
CN1CCc2cc(C(CNS(=O)(=O)c3cccs3)N3CCCC3)ccc21 (stereo not given),-1.64,13,7.05,-7.92,-5.42,-9.68,8.88,12.5,0,8.97,-8.44
CC(C)c1n[nH]c(C2CN(Cc3nnc(C4CC4)o3)CCO2)n1 (stereo not given),-2.46,0,9.78,-2.59,-3.87,-8.37,6.47,27.6,-5.42,-11.4,-1.54
CCN1CCN(C2CCN(Cc3nc(-c4ccoc4)no3)CC2)C1=O,-8.04,2.6,7.03,-5.89,-5.24,1.07,0.676,23.7,1.94,0,-2.83
CC1CCc2nc(O)c(C(=O)NCCN(C)C)cc2C1 (stereo not given),-6.34,4,-0.0231,6.09,1.38,-6.51,14.8,-2.83,1.06,2.56,-5.39
CC[C@@]1(O)CCN(C(=O)c2ccc(-c3cccc(F)c3)cc2)C[C@H]1O,-2.8,4.17,-2.66,-8.29,-3.6,0.883,13.3,16.4,2.1,10.3,-3.01
Cc1ccc(C#N)c(N2CCC(c3nccn3CCN(C)C)CC2)n1,-4.49,2.67,1.54,4.68,-3.6,-2.08,11.7,12.9,7.1,11.1,-8.91
N#Cc1ccccc1CN1C[C@@H]2CC[C@H](C1)N(CC1CC1)C2=O,-0.53,13.5,-0.476,12.4,1.74,2.38,13.4,4.71,4.76,14.6,-0.908
CCc1nc(C2CCCN(C(=O)c3cccc4cn[nH]c34)C2)no1 (stereo not given),-7.64,5.41,1.19,7.35,-6.41,-2.77,6.64,19.4,2.97,1.22,3.58
Cc1ccccc1S(=O)(=O)NC(=O)CSc1ccc2c(c1)OCCO2,-0.381,1.39,-0.933,-9.91,-3.21,0,10,1.45,-11.6,-7.69,0.792
